Consider 42 compounds from PubChem BioAssay AID624256 (NMMLSC, 2012).

Structures are written as SMILES. The campaign covered roughly 360,000 compounds. About 3,700 (1%) were called active. Inconclusive results (about 2%) are left out.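 The calls were made as follows: active = normalized GFP-positive differentiation at or above the plate's own cutoff, the solvent-only control mean plus 3 SD; inconclusive = no clear call, values can overlap the other calls; inactive = the rest.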 What follows is part of a selection rich in actives, with near analogues and random picks from the rest.

The assay can be described thus: induction of myeloid progenitor differentiation, primary screen, cell-based, flow cytometry, MLPCN library (AID 624256).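 As to GFP+ MAC1+ double positive: cells exposed to compound for four days before flow analysis.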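 As to normalized GFP-positive differentiation: cells exposed to compound for four days before flow analysis; 0% = DMSO wells and 100% = fulvestrant positive control at 5 µM.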 Conditions: ER-HoxA9 myeloid progenitors, lysozyme-GFP differentiation, at 10 µM; GFP+ MAC1+ double positive: measured here: differentiation confirmed by MAC1 staining, stronger effect = higher value; normalized GFP-positive differentiation: stronger effect = higher value. Background: Flow cytometry measures light scatter and fluorescence of single cells or particles in a stream.
Consider `CSc1ccc(CN2CCC2(C)C(=O)NCc2ccccc2Br)cc1` (centres undefined), for which the GFP+ MAC1+ double positive turned out to be 0.7% and the compound was classed as inactive.
Turning to `Cc1ccccc1OCC(=O)NCC(=O)OCC(=O)c1ccc2ccccc2c1`, the GFP+ MAC1+ double positive came out at 3.6% and the normalized GFP-positive differentiation was 24.5% (active).
With `O=C(NCCS(=O)(=O)N1CCN(c2ccccc2F)CC1)c1ccc(Br)o1`, the GFP+ MAC1+ double positive was found to be 2.9% and the outcome was inactive.
Take `Fc1cccc(Cl)c1COc1ccc(-c2nnco2)cc1`: the GFP+ MAC1+ double positive stood at 1.8% and the compound was classed as inactive.
For `Cc1cccc(CNC(=O)c2sc(=O)n(Cc3ccccc3C)c2C)c1`, the GFP+ MAC1+ double positive is 4.1% and the outcome was inactive.
In the same order, the values of `O=C(NCCN1CCOCC1)c1ccccc1N1C(=O)[C@@H]2Cc3c([nH]c4ccccc34)C(c3cccc(Cl)c3)N2C1=O` (some centres undefined) are 2.3% and “inactive”.
For `CCc1noc(C)c1C(=O)N1CCCC(N2CCN(c3ccc(F)cc3)CC2)C1` (centres undefined), the GFP+ MAC1+ double positive worked out at 5.3% and the normalized GFP-positive differentiation was 46.7% (active).
With `Cc1ccc2nc(NC(=O)CSc3nc(=O)n(CCCN(C)C)c4c3CCC4)sc2c1`, the GFP+ MAC1+ double positive was found to be 1.3% and the result was inactive.
In the same order, the values of `O=C(c1ccco1)N1CCN(C(=O)C2CC(c3ccc(Cl)c(Cl)c3)=NO2)CC1` (centres undefined) are 0.9% and “inactive”.
In the same order, the values of `CN(C)C(=O)c1cccc(-c2cnc3c(NC=O)cc(-c4ccc(F)cc4)cn23)c1` are 1.2% and “inactive”.
On the same counts, the results for `CC(OC(=O)CCc1nc(=O)c2ccccc2n1C)C(=O)NCc1ccc2c(c1)OCO2` (centres undefined) are 0.9% and “inactive”.
`COc1ccc([C@H]2CC(=O)C[C@@H](CCn3cc(CC4CCCC4)nn3)O2)cc1`: the GFP+ MAC1+ double positive stood at 0.4% and the compound was called inactive.
For the compound `c1ccc2c(c1)CSc1sccc1C2=C1CCNCC1`, the GFP+ MAC1+ double positive was 4.3% and the normalized GFP-positive differentiation is 87.9% (active).
Turning to `CCCOC(=O)c1[nH]c2c(c1C)C(=O)CC(c1cc(OC)c(OC)c(OC)c1)C2` (centres undefined), the GFP+ MAC1+ double positive worked out at 8.6% and the normalized GFP-positive differentiation was 37% (active).
Take `Cc1ccc(C)c(C(O)c2ncc(-c3cccc4ccccc34)[nH]2)c1` (centres undefined): the GFP+ MAC1+ double positive is 0.8% and the compound was called inactive.
For `CCCCn1nnnc1C(c1cc2ccccc2o1)N(C)Cc1ccc(Cl)c(Cl)c1` (centres undefined), the GFP+ MAC1+ double positive is 0.9% and the compound was classed as inactive.
Regarding `COc1cccc(OC)c1C(=O)NC(=S)NCc1ccco1`, the GFP+ MAC1+ double positive was determined as 0.3% and the result was inactive.
In the case of `Nc1ccc(S(=O)(=O)NC(=O)c2ccccc2)cc1`, the GFP+ MAC1+ double positive was found to be 0.9% and the call was inactive.
`Cn1cnc(S(=O)(=O)N2C[C@@H](O)COC[C@@H]3O[C@H](CC(=O)NC4CCC4)CC[C@H]32)c1`: the GFP+ MAC1+ double positive is 3.2% and the result was inactive.
In the same order, the values of `CCN(Cc1cc2cc(C)ccc2[nH]c1=O)S(=O)(=O)c1ccccc1` are 0.4% and “inactive”.
On the same counts, the results for `O=C(N[C@H]1CC[C@H](CC(=O)N2CCCCC2)O[C@@H]1CO)c1cccc(F)c1` are 1.6% and “inactive”.
Turning to `O=C(Nc1cccc(F)c1)c1cc(-c2ccco2)nc2ccccc12`, the GFP+ MAC1+ double positive is 0.5% and the compound was called inactive.
In the case of `CC(C)c1ccc(-c2noc(C3CCCN(S(C)(=O)=O)C3)n2)cc1` (centres undefined), the GFP+ MAC1+ double positive worked out at 2.8% and the call was inactive.
For `O=c1c2ccccc2oc2nc3n(c(=O)c12)CCCS3`, the GFP+ MAC1+ double positive was found to be 7.5% and the call was inactive.
For the compound `CC(NC(=O)c1cccc(S(=O)(=O)N2CCc3ccccc3C2)c1)c1ccco1` (centres undefined), the GFP+ MAC1+ double positive was determined as 0.3% and the outcome was inactive.
As for `C[C@@H]1CC2=C(C(=O)OC(C)(C)O2)[C@@H](C2CC2)O1`, the GFP+ MAC1+ double positive is 0.7% and the outcome was inactive.
With `CCOC(=O)C(C(=O)OCC)C(C#N)c1ccccc1` (centres undefined), the GFP+ MAC1+ double positive was 3.3% and the normalized GFP-positive differentiation was 9.91% (active).
On to `CCOC1=C2[C@@H](CN(S(=O)(=O)c3ccc(C)cc3)[C@H]2c2ccccc2F)[C@H]2C(=O)N(Cc3ccccc3)C(=O)[C@H]2C1`, for which the GFP+ MAC1+ double positive turned out to be 1.5% and the compound was called inactive.
Take `CN1CCN(c2ccc3c(c2)OC[C@H](Cc2ccccc2)NS3(=O)=O)CC1`: the GFP+ MAC1+ double positive was 1% and the call was inactive.
With `CCOC(=O)[C@]12CCCC=C1N(Cc1cccc3ccccc13)C(=O)[C@H](CC(=O)NCC13CC4CC(CC(C4)C1)C3)C2`, the GFP+ MAC1+ double positive was found to be 2.1% and the result was inactive.
In the same order, the values of `O=C(NCC(O)c1nc2ccccc2[nH]1)c1ccc(Br)cc1` (centres undefined) are 0.9% and “inactive”.
For `N#C/C(=C\C1=C(N2CCOCC2)C(=C\c2ccccc2)/CC1)C(=O)Nc1ccccc1F`, the GFP+ MAC1+ double positive was 11.3% and the normalized GFP-positive differentiation was 127% (active).
With `Cc1cccc(-n2c(SCC(=O)Nc3cccc(S(=O)(=O)NC4=NCCCCC4)c3)nc3ccccc3c2=O)c1C`, the GFP+ MAC1+ double positive stood at 2.9% and the normalized GFP-positive differentiation was 30% (active).
`COc1c(C)cc(C(O)c2ncc(-c3cccc(C(F)(F)F)c3)[nH]2)cc1C` (centres undefined): the GFP+ MAC1+ double positive came out at 1.2% and the compound was classed as inactive.
On to `COC(=O)[C@]12CCCCC=C1N(Cc1ccco1)C(=O)[C@H](CC(=O)NCCCCc1ccccc1)C2`, for which the GFP+ MAC1+ double positive amounted to 0.4% and the call was inactive.
Turning to `COc1ccc(-c2ccc(C(=O)NCCN3CCOCC3)c3occc23)c(C)c1`, the GFP+ MAC1+ double positive was determined as 1% and the compound was called inactive.
Take `CN(C)c1ccc(/C=C2\NC(=S)N(Cc3ccccc3)C2=O)cc1`: the GFP+ MAC1+ double positive worked out at 23.7% and the normalized GFP-positive differentiation was 207% (active).
As to `COc1ccccc1N1CCN(S(=O)(=O)CCNC(=O)c2ccc(OC(C)C)cc2)CC1`, the GFP+ MAC1+ double positive came out at 1% and the normalized GFP-positive differentiation is 44.1% (active).
As for `Cc1cc(C)nc(SCc2nnc(SCC(=O)OC3CCCCC3)o2)n1`, the GFP+ MAC1+ double positive stood at 1.3% and the result was inactive.
As for `CCc1nc2ccc(C(=O)NC3CCN(Cc4ccccc4)CC3)cn2c1N(C)CCN1CCOCC1`, the GFP+ MAC1+ double positive was 1.3% and the call was inactive.
On to `CN(C(=O)COC(=O)c1ccc(Br)o1)c1c(N)n(Cc2ccccc2)c(=O)[nH]c1=O`, for which the GFP+ MAC1+ double positive is 0.6% and the outcome was inactive.
For the compound `COc1ccc(C(C(=O)Nc2c(C)cccc2C)N2CCN(c3ccc(C)cc3)CC2)cc1` (centres undefined), the GFP+ MAC1+ double positive amounted to 2% and the compound was called inactive.
